# Data taken from PubChem BioAssay.
# The source made the active and inactive calls.
# How the values were obtained:
# [1] = E. coli DRC41 culture turbidity changes, primary screen, E. coli filamentation inducer project, strain DRC41, OD650, 48 h (AID 1152);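 also: E. coli MC1000 strain DRC41 lacking acrAB efflux pump and sulA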; settings: E. coli DRC41 (acrAB sulA), higher = more signal, called active from +8 up or from −8 down
# [2] = small-molecule binders of probe aLefty1, primary screen, biochemical, small-molecule microarray, 635/667 nm fluorescence (AID 1153); settings: higher = more signal;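 also: score merges spot fluorescence with signal-to-noise ratio from the scanned slide images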
# [3] = PSAC antagonists in infected red cells, primary screen, cell-based, P. falciparum Indochina, OD700, 1 h (AID 1154); settings: P. falciparum Indochina infected RBC osmotic lysis, higher = more signal, called active from +8 up or from −8 down
# [4] = PSAC antagonists in infected red cells, primary screen, cell-based, P. falciparum Indochina, OD700, 2 h (AID 1155);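 also: lysis reports solute entry through the parasite surface anion channel PSAC; channel blockers reduce lysis of infected cells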; settings: P. falciparum Indochina infected erythrocytes, osmotic lysis OD700; higher = more signal, called active from +8 up or from −8 down
# [5] = osmotic lysis modulators in infected erythrocytes, primary screen, PSAC antagonist project, cell-based, P. falciparum Indochina, OD700, 3 h (AID 1156); settings: higher = more signal, called active from +8 up or from −8 down
# [6] = PSAC antagonists in infected red cells, primary screen, cell-based, P. falciparum Indochina, OD700, 18 h (AID 1157); settings: P. falciparum Indochina infected erythrocytes, osmotic lysis OD700, 18 h; higher = more signal, called active from +8 up or from −8 down
# [7] = modulators of S6 phosphorylation in cells, primary screen, cell-based, A549, cytoblot, luminescence, serum-stimulated (AID 1158); settings: A549 phospho-S6 cytoblot, 5 h, higher = more signal;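 also: serum-stimulated A549 lung adenocarcinoma cells; signal is phosphorylated S6 detected by cytoblot immunostaining with HRP secondary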
# [8] = biological target: NADPH oxidase 2 (Homo sapiens) (UniProt P04839); experiment: NOX2-dependent H2O2 signal modulators, primary screen, NOX inhibitor project, cell-based, HEK293-NOX2, PMA-stimulated, Amplex Red fluorescence (AID 1159); settings: 45 min, higher = more signal, called active from +8 up or from −8 down; also: test concentration not given here
# [9] = biological target: NADPH oxidase 4 (Homo sapiens) (UniProt Q9NPH5); experiment: NOX4-dependent H2O2 signal modulators, primary screen, NOX inhibitor project, cell-based, HEK293-NOX4, tetracycline-induced, Amplex Red fluorescence (AID 1160); settings: 45 min, higher = more signal, called active from +8 up or from −8 down
# [10] = biological target: NADPH oxidase 5 (Homo sapiens) (UniProt Q96PH1); experiment: NOX5-dependent H2O2 signal modulators, primary screen, NOX inhibitor project, cell-based, HEK293-NOX5, Amplex Red fluorescence (AID 1161); settings: HEK293-NOX5, ionomycin, 45 min, higher = more signal
# [11] = A549 cell viability effects, profiling panel, calcein-AM fluorescence, 48 h, basal (AID 1162); settings: higher = more signal; also: test concentration not given here
# [12] = adipocyte viability effects, profiling panel, cell-based, 3T3-L1 adipocytes, calcein-AM fluorescence, 48 h, basal (AID 1163); settings: 3T3-L1 adipocytes viability, higher = more signal; also: test concentration not given here
# [13] = HepG2 cell viability effects, profiling panel, calcein-AM fluorescence, 48 h, basal (AID 1164); settings: higher = more signal; also: test concentration not given here
# [14] = MM1S cell viability effects, profiling panel, calcein-AM fluorescence, 48 h, basal (AID 1165); settings: higher = more signal;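 also: viability of MM1S multiple myeloma cells under basal unstimulated conditions; test concentration not given here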
# [15] = basal RPMI8226 viability, no added stimulus, profiling panel, cell-based, calcein-AM fluorescence, 48 h, PK04 Diversity Set (AID 1166); settings: RPMI8226 myeloma viability, higher = more signal;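 also: cells grown under basal conditions without added stimulus; test concentration not given here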
# [16] = basal HepG2 mitochondrial membrane potential changes, profiling panel, cell-based, JC-1 fluorescence, 24 h, 100 nL compound (AID 1167); settings: higher = more signal; also: test concentration not given here
# [17] = basal 3T3-L1 adipocyte mitochondrial potential changes, profiling panel, cell-based, JC-1 fluorescence, 3T3-L1 adipocytes, 24 h, 100 nL compound (AID 1168); settings: JC-1 mitochondrial fluorescence, higher = more signal, called active from +8 up or from −8 down; also: test concentration not given here
# [18] = basal RPMI8226 mitochondrial membrane potential changes, profiling panel, cell-based, JC-1 fluorescence, 24 h, 100 nL compound (AID 1169); settings: RPMI8226 myeloma, JC-1 mitochondrial potential fluorescence, higher = more signal; also: test concentration not given here
# [19] = basal MM1S mitochondrial membrane potential changes, profiling panel, cell-based, JC-1 fluorescence, 24 h, 100 nL compound (AID 1170); settings: higher = more signal; also: test concentration not given here
# [20] = A549 lung cancer cell viability effects, profiling panel, resazurin fluorescence, 24 h, PK04 Diversity Set (AID 1171); settings: higher = more signal, called active from +8 up or from −8 down; also: test concentration not given here
# NADPH oxidase 2 (Homo sapiens), sequence (P04839 whole entry, looked up): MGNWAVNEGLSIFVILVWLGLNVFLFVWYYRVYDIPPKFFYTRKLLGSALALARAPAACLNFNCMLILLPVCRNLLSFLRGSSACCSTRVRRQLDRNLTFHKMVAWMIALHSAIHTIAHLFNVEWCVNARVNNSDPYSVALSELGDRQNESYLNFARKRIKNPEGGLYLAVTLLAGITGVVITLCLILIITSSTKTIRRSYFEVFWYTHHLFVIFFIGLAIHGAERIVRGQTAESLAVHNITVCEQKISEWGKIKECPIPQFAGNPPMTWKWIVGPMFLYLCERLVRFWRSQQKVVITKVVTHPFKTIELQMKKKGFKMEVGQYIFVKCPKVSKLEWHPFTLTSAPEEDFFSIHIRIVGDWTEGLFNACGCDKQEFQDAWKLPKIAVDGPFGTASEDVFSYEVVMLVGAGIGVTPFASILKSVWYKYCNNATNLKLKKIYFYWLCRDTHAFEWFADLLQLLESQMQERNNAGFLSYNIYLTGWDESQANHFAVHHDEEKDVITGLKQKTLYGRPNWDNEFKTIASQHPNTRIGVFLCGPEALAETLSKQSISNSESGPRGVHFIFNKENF
# NADPH oxidase 5 (Homo sapiens), sequence (Q96PH1 whole entry, looked up): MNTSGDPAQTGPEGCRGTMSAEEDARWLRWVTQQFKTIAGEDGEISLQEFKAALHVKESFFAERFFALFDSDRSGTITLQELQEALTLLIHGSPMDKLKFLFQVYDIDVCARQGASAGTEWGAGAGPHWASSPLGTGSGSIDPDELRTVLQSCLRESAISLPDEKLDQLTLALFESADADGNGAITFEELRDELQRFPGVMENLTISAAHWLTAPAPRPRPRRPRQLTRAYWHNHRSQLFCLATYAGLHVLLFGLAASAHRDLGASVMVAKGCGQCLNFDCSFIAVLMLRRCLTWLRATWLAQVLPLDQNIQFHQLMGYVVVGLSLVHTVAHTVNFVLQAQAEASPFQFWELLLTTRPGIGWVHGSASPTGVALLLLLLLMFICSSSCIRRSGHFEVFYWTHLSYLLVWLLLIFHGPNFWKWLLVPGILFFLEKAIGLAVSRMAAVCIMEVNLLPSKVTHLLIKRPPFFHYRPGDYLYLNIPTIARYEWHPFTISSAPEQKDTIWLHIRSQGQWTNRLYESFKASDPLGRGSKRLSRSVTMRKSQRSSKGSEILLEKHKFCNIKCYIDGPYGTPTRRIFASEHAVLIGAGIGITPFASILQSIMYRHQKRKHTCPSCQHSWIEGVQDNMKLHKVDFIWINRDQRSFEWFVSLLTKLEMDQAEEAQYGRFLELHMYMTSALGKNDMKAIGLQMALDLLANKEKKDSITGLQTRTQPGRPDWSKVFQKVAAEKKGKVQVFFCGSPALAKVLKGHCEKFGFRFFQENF
# NADPH oxidase 4 (Homo sapiens), sequence (Q9NPH5 whole entry, looked up): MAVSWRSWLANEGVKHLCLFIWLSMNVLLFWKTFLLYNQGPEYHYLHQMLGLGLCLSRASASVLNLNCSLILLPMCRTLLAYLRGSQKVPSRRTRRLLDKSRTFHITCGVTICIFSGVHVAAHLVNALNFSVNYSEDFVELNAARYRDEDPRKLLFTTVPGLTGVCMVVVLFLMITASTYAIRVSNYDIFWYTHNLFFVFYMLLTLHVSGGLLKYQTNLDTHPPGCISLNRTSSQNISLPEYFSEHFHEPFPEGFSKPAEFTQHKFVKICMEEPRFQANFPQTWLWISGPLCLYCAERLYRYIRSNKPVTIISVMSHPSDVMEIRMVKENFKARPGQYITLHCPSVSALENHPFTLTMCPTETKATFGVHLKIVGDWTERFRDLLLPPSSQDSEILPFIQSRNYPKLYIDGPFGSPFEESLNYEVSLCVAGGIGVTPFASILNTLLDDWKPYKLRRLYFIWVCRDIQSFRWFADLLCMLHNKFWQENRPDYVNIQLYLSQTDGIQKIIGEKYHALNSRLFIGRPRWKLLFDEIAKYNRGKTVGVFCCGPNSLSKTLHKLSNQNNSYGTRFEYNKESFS
SMILES,z-score [1],composite z-score [2],z-score [3],z-score [4],z-score [5],z-score [6],z-score [7],z-score [8],z-score [9],z-score [10],z-score [11],z-score [12],z-score [13],z-score [14],z-score [15],z-score [16],z-score [17],z-score [18],z-score [19],z-score [20]
COc1ccc(O[C@H]2C=C[C@@H](c3ccccc3)O[C@@H]2COC(=O)N2CCCCC2)cc1,0.309 (inactive),0.174,2 (inactive),-0.213 (inactive),-0.0257 (inactive),-0.169 (inactive),-0.428,-0.138 (inactive),0.334 (inactive),-1.71,-0.0152,-0.303,0.0678,-0.979,-1.22,1.23,-0.0796 (inactive),-0.358,0.125,1.57 (inactive)
CCOc1ccc(N2C(=O)/C(=C/C=C/c3ccccc3OC)S(=O)(=O)C2c2cccc([N+](=O)[O-])c2)cc1 (stereo not given),3.21 (inactive),-0.0193,1.03 (inactive),0.282 (inactive),-1.1 (inactive),-1.04 (inactive),2.38,0.5 (inactive),0.389 (inactive),1.49,1.18,1.39,0.136,-2.72,-0.879,-0.855,-0.125 (inactive),-0.732,-0.0787,0.0969 (inactive)
C[C@@H]1CCC2C(=O)N(Cc3ccccc3)C[C@@H](O)CN2[C@H]1c1ccc(Br)cc1 (stereo not given in full),-0.732 (inactive),-0.0573,0.167 (inactive),-0.875 (inactive),-0.75 (inactive),-0.567 (inactive),0.805,0.615 (inactive),-0.146 (inactive),-0.836,0.247,0.13,0.229,0.314,0.447,0.687,0.303 (inactive),-0.878,1.35,0.269 (inactive)
COCCCNC(=O)[C@@]1(C)c2ccccc2C(=O)N(Cc2ccc(OC(F)(F)F)cc2)[C@H]1c1ccc(CO)cc1,0.906 (inactive),-0.191,2.23 (inactive),0.123 (inactive),1.06 (inactive),-0.0648 (inactive),-0.459,-0.599 (inactive),1.18 (inactive),0.247,0.144,-0.471,1.22,-0.0013,0.125,2.4,0.582 (inactive),-0.68,-1.06,-0.903 (inactive)
CCOC(=O)[C@H](Cc1ccccc1)NC(=O)CCC1CC(OC(=O)NCc2ccc3c(c2)OCO3)CC2(CCCC(COC(=O)NCC3CCCCC3)O2)O1 (stereo not given in full),-0.251 (inactive),0.171,0.732 (inactive),0.45 (inactive),-0.235 (inactive),0.297 (inactive),0.236,1.51 (inactive),0.737 (inactive),0.909,0.0417,-0.0963,-0.264,-2.06,-2.09,1.84,-0.0648 (inactive),-0.00903,-0.306,1.02 (inactive)
CC(=O)C[C@H](O)[C@@H](NC(=O)OC(C)(C)C)C(C)C,-0.593 (inactive),-0.196,0.427 (inactive),-0.649 (inactive),1.48 (inactive),-1.64 (inactive),1.63,0.2 (inactive),-0.658 (inactive),-1.63,0.143,0.819,0.0838,-0.476,-0.531,-0.538,-0.0163 (inactive),-0.545,-0.347,-0.289 (inactive)
Cc1cc2c(nc1C)CCCN2CC(O)CN1CCN(C)CC1 (stereo not given),-0.243 (inactive),0.0733,0.339 (inactive),0.494 (inactive),0.0085 (inactive),-0.0963 (inactive),-0.542,0.438 (inactive),-1.07 (inactive),-1.08,0.306,0.411,-1.09,0.241,-0.342,-0.601,-0.625 (inactive),0.142,0.842,-0.726 (inactive)
C[C@H](c1ccccc1)N1C(=O)[C@H]2[C@@H]3C(=CC[C@H]2C1=O)C(=O)[C@H]1O[C@H]1[C@H]3O,0.0931 (inactive),-0.239,-0.564 (inactive),-0.0275 (inactive),0.163 (inactive),-0.0165 (inactive),-0.836,-0.76 (inactive),-0.156 (inactive),1.13,-1.86,0.265,-4.46,-3.11,-3.94,1.02,1.02 (inactive),-1.03,-2.92,-2.16 (inactive)
CC(C)=NOCc1ccc(-c2cc(-c3ccccc3)no2)cc1,0.433 (inactive),-0.283,0.251 (inactive),0.367 (inactive),-0.201 (inactive),-0.0729 (inactive),0.321,-2.54 (inactive),0.311 (inactive),-0.0709,0.947,0.0379,0.433,0.283,-1.14,-0.49,-0.618 (inactive),0.825,-0.152,-0.589 (inactive)
Cn1c(=O)n2n(c1=O)[C@H]1[C@H](O)[C@@H]3O[C@@H]3C(=NOC[C@@H](O)COCc3ccco3)[C@H]1CC2,0.301 (inactive),0.946,0.697 (inactive),-0.507 (inactive),0.671 (inactive),0.08 (inactive),0.0625,-1.04 (inactive),0.733 (inactive),0.59,0.981,0.323,1.41,0.287,0.588,1.41,-0.439 (inactive),-0.402,-0.397,-0.195 (inactive)
COCCOC(=O)N1C(=O)[C@@]2(c3ccccc31)[C@H](C(N)=O)[C@H]1C(=O)O[C@H](c3ccccc3)[C@H](c3ccccc3)N1[C@@H]2c1ccccc1OCCO,0.582 (inactive),0.144,3.59 (inactive),1.14 (inactive),-0.0776 (inactive),1.2 (inactive),0.404,1.56 (inactive),1.43 (inactive),0.483,-0.421,1.59,-1.42,-3.2,-4.53,-0.728,0.633 (inactive),-1.1,-0.0748,-1.54 (inactive)
C=CC[C@]1(C(=O)NCc2ccccc2)N=C(c2ccc(OCCCO)cc2)O[C@H]1c1ccccc1,-0.0491 (inactive),0.398,14.6 (active),1.83 (inactive),0.668 (inactive),1.26 (inactive),-0.0429,-2.86 (inactive),-0.495 (inactive),-1.96,-1.38,0.43,-1.98,-2.75,-3.75,-0.022,-0.18 (inactive),-1.31,-0.988,0.953 (inactive)
CCN1C(=O)[C@H]2[C@H]3[C@H](O)C=CC(=O)[C@@H]3CC[C@H]2C1=O,-0.474 (inactive),-0.265,-0.441 (inactive),-0.343 (inactive),-0.795 (inactive),-0.21 (inactive),0.176,0.0244 (inactive),-0.0152 (inactive),-0.204,0.331,0.368,0.733,-0.434,0.197,0.234,-0.661 (inactive),-0.408,1.5,0.459 (inactive)
CC(CCN1CCc2nc(-c3ccccc3)c(-c3ccccc3)cc2C1)=NOC[C@@H](C)[C@H](OCc1ccccc1)C(C)C,-0.268 (inactive),-0.0464,1.43 (inactive),1.03 (inactive),1.21 (inactive),0.637 (inactive),0.116,0.837 (inactive),-1.74 (inactive),-0.578,0.474,0.503,0.488,-0.637,-1.89,1.76,-0.479 (inactive),0.161,-0.38,-0.611 (inactive)
CC(C)=CCCC(C)=CCON=C1[C@H]2CCn3c(=O)n(Cc4cc5c(cc4Cl)OCO5)c(=O)n3[C@H]2[C@H](O)[C@@H]2O[C@H]12,-0.939 (inactive),-0.0559,1.34 (inactive),0.722 (inactive),0.555 (inactive),0.38 (inactive),0.181,0.594 (inactive),-1.12 (inactive),-0.711,-0.305,0.123,0.42,-0.918,-0.497,-0.298,-0.992 (inactive),-0.702,1.17,-0.386 (inactive)
CC(C)C[C@@H]1NC(=O)[C@H]2C[C@@H](C(=O)O)[C@@H](c3ccc(O)cc3)N2C1=O,0.498 (inactive),0.0455,5.88 (inactive),1.66 (inactive),-1.66 (inactive),0.448 (inactive),-0.239,-1.72 (inactive),-2.25 (inactive),-0.356,0.48,0.0559,0.111,-2.7,0.25,1.27,-0.0304 (inactive),0.433,-0.0341,-0.0496 (inactive)
COC(=O)CC1OC1[C@H](C)[C@@H](OC)C(C)C (stereo not given in full),0.547 (inactive),-0.0186,2.66 (inactive),-0.0353 (inactive),-0.324 (inactive),-0.146 (inactive),0.0023,-1.33 (inactive),-1.67 (inactive),-1.45,0.285,0.0498,1.66,-3.45,0.045,1.74,0.269 (inactive),0.666,-0.796,-0.292 (inactive)
COc1ccc(OC[C@H]2Cc3c(-c4ccccc4)nc4c(c3CO2)CN(CCOc2ccccc2)CC4)cc1,0.481 (inactive),-0.0141,15.4 (active),0.946 (inactive),0.661 (inactive),-0.718 (inactive),1.76,-0.0596 (inactive),-1.68 (inactive),-1.04,0.823,1.04,0.562,-2.69,-1.81,3.51,0.367 (inactive),-0.177,0.656,-0.634 (inactive)
